FPRL1 binder – human FPRL1 ligand, with FPR counter-screen. P25090. FPRL1-expressing cells, fluorescent ligand binding inhibition, flow cytometry. inhibition, % (test concentration not listed). 0.3% of 24,000 active. AID 441
Target sequence (P25090 whole entry, looked up): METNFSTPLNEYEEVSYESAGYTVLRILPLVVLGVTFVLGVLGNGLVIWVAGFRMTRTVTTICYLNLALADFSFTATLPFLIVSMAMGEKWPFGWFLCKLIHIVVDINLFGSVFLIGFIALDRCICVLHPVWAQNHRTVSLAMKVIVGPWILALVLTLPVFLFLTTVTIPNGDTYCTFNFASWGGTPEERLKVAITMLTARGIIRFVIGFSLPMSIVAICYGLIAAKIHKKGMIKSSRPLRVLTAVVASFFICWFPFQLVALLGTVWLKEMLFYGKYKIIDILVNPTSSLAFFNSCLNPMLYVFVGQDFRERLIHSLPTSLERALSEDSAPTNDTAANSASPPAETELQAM
Jurkat autofluor – counter-screen for VLA-4 integrin: compound autofluorescence in Jurkat cells; fluorescence ratio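 (tested at 10 µM compound in the well)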; 0.61% of 24,000 active; flow cytometry; active compounds read high; 1 = vehicle-only cell background;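 active means fluorescence ratio above 2.44, which is 1 plus 3 SD of all ratios; inconclusive means signal too bright to measure linearly, ratio around 10 or more; inactive means fluorescence ratio below 2.44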;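 further: green fluorescence of cells measured with 488 nm excitation and 530 nm emission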
VLA-4 agonist – allosterically activates the human VLA-4 integrin; P13612; 24,000 tested, under 10 active; activation, % at 10 µM (by protocol); AID 528; Jurkat cells, LDV-FITC binding, flow cytometry;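 active means fluorescent ligand binding to cells raised by more than 40% of the manganese-induced maximum; inconclusive means compound's own fluorescence above 85% of the ligand control signal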
FPR ligand – human FPR ligand, with FPRL1 counter-screen; 0.74% of 24,000 active; P21462; inhibition, % (concentration not given with the values); AID 440; FPR-expressing cells, fluorescent ligand binding, flow cytometry
LNCaP diff act – promotes differentiation of LNCaP prostate cells; flow cytometry side scatter, 4 d; side scatter shift, % at 10 µM; 0.56% of 24,000 active; AID 795;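 active means side scatter shift above 30%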;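 further: androgen-responsive LNCaP prostate cancer cells in charcoal-stripped serum medium; higher shift means more granular cells and more differentiation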
VLA-4 antagonist – inhibitors of LDV-FITC ligand binding to Mn2+-activated human VLA-4 integrin. Jurkat cells, LDV-FITC binding with Mn2+, flow cytometry; 100% = Mn2+-driven binding gain fully reversed. P13612. 0.2% of 24,000 active. inhibition, % at 10 µM (by protocol);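 active means inhibition above 50%; inconclusive means compound itself fluorescent, judged against control cell fluorescence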
Hits are given with their value; – = inactive; ? = inconclusive; · = not tested or not shown. In the library only some 1.9% were active in any assay of this set; here they are far more common. Unless noted, no stated cut-off is given here; in the data, active means inhibition above about 30%; inconclusive means no clear call, values can overlap the other calls; inactive means below that.

SMILES	FPRL1 binder	Jurkat autofluor	VLA-4 agonist	FPR ligand	LNCaP diff act	VLA-4 antagonist
COc1ccc(Nc2nc(N3CCCC3)c3ccccc3n2)cc1	–	–	–	–	50	–
COc1cccc(C2C(C(=O)c3ccc(C)o3)=C(O)C(=O)N2CCCN(C)C)c1 (centres undefined)	–	–	–	–	–	–
Cc1noc(/C=C/N(C)C)c1S(=O)(=O)N1CCC(C(=O)O)CC1	–	–	?	–	–	?
CCC(=O)N1CCNC(=O)C1CC(=O)Nc1ccc(C)c(Cl)c1 (centres undefined)	–	–	–	–	–	52
CCOc1ccccc1NC(=O)CCC(=O)Nc1ccc2nc(N3CCN(C)CC3)cc(C)c2c1	–	–	–	–	–	–
CC(=O)Nc1ccccc1O	–	–	–	–	–	–
CC(NC(=O)CC1Nc2ccccc2NC1=O)c1ccccc1 (centres undefined)	–	–	–	–	–	–
CC(C)c1ccc(S(=O)(=O)N2CCN(C(=O)c3cccc(F)c3)CC2)cc1	–	–	–	–	–	–
COCCCNC(=O)c1ccccc1NS(=O)(=O)c1ccc(C)cc1	–	–	–	–	–	–
Cc1cc(N2CCN(C)CC2)nc2ccc(NC(=O)c3ccc(Br)o3)cc12	–	–	?	–	35	?
Cc1ccc(CCNC(=O)c2coc3nc4ccccc4nc23)cc1	–	4.2	?	–	–	?
O=C1C(=O)N(CCCn2ccnc2)C(c2cccnc2)/C1=C(/O)c1ccc(F)cc1 (centres undefined)	–	·	·	–	·	·
O=C(NCC1CCCO1)c1sc(=S)n2c1[nH]c(=O)c1ccc(C(=O)N3CCCCC3)cc12 (centres undefined)	–	–	–	–	–	–
c1cncc(-c2nc3ccccc3o2)c1	?	9.8	?	?	–	?
CC1CCCN(CCCNC(=O)c2coc3nc4ccccc4nc23)C1 (centres undefined)	–	4.7	?	–	–	?
O=c1cc(N2CCN(c3ccc(F)cc3)CC2)[nH]c(=O)n1C1CCCCC1	–	–	–	–	34	–
CC(=O)Nc1cccc(C(=O)Oc2cccc(C)c2)c1O	–	–	–	–	–	61
Cc1ccc(NC(=O)CC2Nc3ccccc3NC2=O)cc1Cl (centres undefined)	–	6.7	?	–	–	?
CCOC(=O)c1cc2c(=O)n3ccccc3nc2n(CCCOC)c1=NC(=O)c1cccnc1	–	–	–	–	·	–
CCOc1ccccc1NC(=O)CC1Nc2cc(C)c(C)cc2NC1=O (centres undefined)	–	4.9	?	–	–	?
Cc1ccc2c(C)nc(NC3=NCN(C(C)C)CN3)nc2c1	–	–	–	–	–	–
Cc1c(C)c2cc(Cl)c(O)c(CN3CCCCC3)c2oc1=O	50	–	–	38	–	–
Cc1nn(C(=O)c2ccccc2)c2c1C(=O)CC(C)(C)C2	–	–	–	–	–	–
CCCOc1ccc(/C(O)=C2/C(=O)C(=O)N(CCCn3ccnc3)C2c2ccco2)cc1 (centres undefined)	–	·	·	–	·	·
COc1ccc2c(C(=O)CN(C)C3CCCCC3)c[nH]c2c1	–	6.7	?	–	–	?
SMILES	FPRL1 binder	Jurkat autofluor	VLA-4 agonist	FPR ligand	LNCaP diff act	VLA-4 antagonist
Cc1ccc(C(=O)C2=C(O)C(=O)N(CCCn3ccnc3)C2c2ccc(OC(C)C)cc2)o1 (centres undefined)	–	·	·	65	·	·
O=C(OCCN=C1NS(=O)(=O)c2ccccc21)C1CC(=O)N(c2ccc(Cl)cc2)C1 (centres undefined)	–	–	–	–	–	–
COc1ccc(C)cc1NC(=O)CN1CCN(S(=O)(=O)c2ccc(Br)cc2)CC1	–	–	–	–	–	–
O=C(c1nc2n(n1)C(c1ccc(Cl)cc1)C=C(c1ccccc1)N2)N1CCOCC1 (centres undefined)	–	3.5	?	–	–	?
CCCCNC(=O)c1sc(=S)n2c1[nH]c(=O)c1ccccc12	–	–	?	89	–	?
CCOC(=O)c1cc2c(=O)n3ccccc3nc2n(Cc2ccco2)c1=NC(=O)c1cccnc1	–	4.3	?	–	–	?
CC1CCN(CCCNC(=O)c2coc3nc4ccccc4nc23)CC1	–	–	?	–	–	?
O=C(COC(=O)C1CC1)c1c[nH]c2ccccc12	–	–	–	–	–	–
Cc1c(C(=O)NCc2cccnc2)oc2ccc(S(=O)(=O)N3CCCCCC3)cc12	–	–	–	–	–	–
CCCOc1ccc(C(CC(=O)O)NC(=O)C23CC4CC(CC(C4)C2)C3)cc1 (centres undefined)	·	–	–	·	·	113
N#CC1=C(N)SC(N)=C(C#N)C1CCc1ccccc1	–	2.9	?	–	–	?
COCCN1C(=O)C(O)=C(C(=O)c2cccs2)C1c1ccccc1 (centres undefined)	–	·	·	60	·	·
Cc1cccc2c(=O)oc(-c3ccc4c(c3)C(=O)N(CC3CCCO3)C4=O)nc12 (centres undefined)	–	–	–	–	–	–
CCCCOc1ccc(CC(=O)NO)cc1	–	–	–	–	–	–
CCOC(=O)c1cc2c(=O)n3cccc(C)c3nc2n(Cc2ccco2)c1=NC(=O)c1cccnc1	–	5.5	?	–	–	?
COC(=O)C1Cc2c([nH]c3ccccc23)CN1 (centres undefined)	–	4.1	?	–	–	?
c1cc(-c2nc3ccccc3o2)nc(-c2nc3ccccc3o2)c1	–	–	–	–	–	–
O=C(NCc1ccc2c(c1)OCO2)Oc1ccccc1	–	–	–	–	–	–
O=C(NC1CCCCC1)c1sc(=S)n2c1[nH]c(=O)c1ccccc12	–	–	?	62	–	?
CCN(CC)c1ccc2c(c1)CCCN2	–	4.5	?	–	–	?
CCOC(=O)N1CCC(N2C(=O)c3ccccc3C2Nc2cc(C(=O)OC)cc(C(=O)OC)c2)CC1 (centres undefined)	–	–	–	–	–	–
Cc1[nH]n2c(=O)c3c(nc2c1-c1cccc2ccccc12)CCC3	–	·	·	48	·	·
Cc1nc(C)c(C(=O)C2=C(O)C(=O)N(CCCn3ccnc3)C2c2ccccc2)s1 (centres undefined)	–	–	–	–	–	–
N#CC1=C(N)SC(N)=C(C#N)C1c1ccc(C(F)(F)F)cc1	–	–	–	–	–	–
Cc1cc(N2CCN(C)CC2)nc2ccc(NC(=O)c3ccc4c(c3)OCO4)cc12	–	–	–	–	57	–
CC(C)OC(=O)c1cc(=O)[nH]c2ccccc12	–	–	–	–	–	–
CCOc1ccc(C2C(C(=O)c3cccs3)=C(O)C(=O)N2CCCn2ccnc2)cc1 (centres undefined)	–	·	·	30	·	·
CCOc1ccc(C2C(C(=O)c3ccco3)=C(O)C(=O)N2CCCn2ccnc2)cc1 (centres undefined)	–	·	·	70	·	·
